From PubChem BioAssay
Activity calls are given as the source filed them.

What was measured:
[1] = binders of probe aFSTL3 on microarray, primary screen, stem cell growth factor project, biochemical, small-molecule microarray, fluorescence 635/667 (AID 1064); details: higher = more signal;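 further: measures binding of the biotinylated anti-FSTL3 antibody to printed compounds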
[2] = binders from COS7 lysate, DM2A8 probe, primary screen, torsin A project, cell lysate, small-molecule microarray, fluorescence 635/667 (AID 1065); details: higher = more signal, COS7 lysate expressing mutant human TOR1A
[3] = binders of probe aFGF2 on microarray, primary screen, stem cell growth factor project, biochemical, small-molecule microarray, fluorescence 635/667 (AID 1067); details: higher = more signal;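 further: measures binding of biotinylated aFGF2 protein to printed compounds on slides; z-score merges feature fluorescence and signal-to-noise across triplicate slides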
[4] = binders of probe aFGF10 on microarray, primary screen, stem cell growth factor project, biochemical, small-molecule microarray, fluorescence 635/667 (AID 1071); details: higher = more signal;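 further: score merges 667 nm spot intensity and signal to noise from triplicate slides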
[5] = biological target: Neurogenic locus notch homolog protein 2 (Homo sapiens) (UniProt Q04721); experiment: Notch2 binders on small-molecule microarrays, primary screen, biochemical, small-molecule microarray, 635 nm fluorescence, stem cell growth factors (AID 1073); details: Notch2 binding, higher = more signal
[6] = biological target: Pro-neuregulin-1, membrane-bound isoform (Homo sapiens) (UniProt Q02297); experiment: NRG1 binders on small-molecule microarrays, primary screen, psychiatric disease protein project, biochemical, small-molecule microarray, fluorescence 635/667 (AID 1075); details: NRG1 binding, 635 nm fluorescence, higher = more signal;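 further: score combines 667 nm spot fluorescence with signal to noise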
[7] = tested on: Neuregulin-1 EGF-like domain; experiment: binders of neuregulin-1 EGF-like domain, primary screen, biochemical, small-molecule microarray, 635 nm fluorescence (AID 1081); details: small-molecule microarray binding, higher = more signal;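 further: binding of the protein to compounds printed on small-molecule microarray slides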
[8] = FRG1 promoter luciferase signal modulators, primary screen, FRG1 inhibition for FSHD, cell-based, C2C12 myotubes, firefly/Renilla luciferase, luminescence (AID 1084); details: higher = more signal, called active from +8 up or from −8 down
[9] = binders of probe aFST on microarray, primary screen, stem cell growth factor project, biochemical, small-molecule microarray, fluorescence 635/667 (AID 1086); details: higher = more signal;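 further: score merges 667 nm fluorescence with signal-to-noise of each printed compound spot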
[10] = binders of probe aHhip on microarray, primary screen, stem cell growth factor project, biochemical, small-molecule microarray, fluorescence 635/667 (AID 1087); details: higher = more signal;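 further: score merges spot fluorescence at 667nm with spot signal to noise ratio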
[11] = tested on: PRMT1 (protein arginine N-methyltransferase 1); experiment: PRMT1 binders on small-molecule microarrays, primary screen, biochemical, small-molecule microarray, 635 nm fluorescence (AID 1088); details: small-molecule microarray binding, higher = more signal;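 further: binding of Prmt1 protein to compounds spotted on small-molecule microarray slides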
[12] = yeast growth modulation, basal conditions, primary screen, YJM789 clinical isolate, OD600, 24 h (AID 1089);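 further: growth of clinical yeast isolate S. cerevisiae YJM 789 seeded 1000 cells per well; test concentration not given here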; details: S. cerevisiae YJM789 growth, higher = more signal, called active from +8 up or from −8 down
[13] = fission yeast growth modulation, primary screen, strain 972, OD600, 24 h, no modulator (AID 1090);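 further: basal condition with compound alone and no growth modifier present; test concentration not given here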; details: S. pombe 972 growth, higher = more signal, called active from +8 up or from −8 down
[14] = S. cerevisiae growth modulation with rapamycin, primary screen, strain BY4716, OD600, 96 h (AID 1091); details: higher = more signal, called active from +8 up or from −8 down; further: test concentration not given here
[15] = biological target: Torsin-1A-interacting protein 2 (Homo sapiens) (UniProt Q8NFQ8); experiment: LULL1 binders on small-molecule microarray, primary screen, cell lysate, human LULL1 lysate, 635/667 nm fluorescence (AID 1092); details: hLULL1 lysate binding, 635 nm fluorescence, higher = more signal;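 further: probe is lysate of COS7 cells overexpressing human LULL1; score merges per-feature 667 nm fluorescence with signal-to-noise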
[16] = E. coli growth modulation, two-sided OD650, primary screen, E. coli filamentation project, strain DRC41, 24 h (AID 1093); details: OD650, 24 h, higher = more signal, called active from +8 up or from −8 down;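 further: MC1000 strain lacking acrAB efflux and sulA so SOS filamentation is blocked; test concentration not given here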
[17] = small-molecule microarray binders of probe aLefty2, primary screen, biochemical, biotinylated probe, 635/667 nm fluorescence (AID 1094); details: higher = more signal;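 further: score merges spot fluorescence near 667 nm with spot signal-to-noise ratio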
[18] = tested on: Noggin (protein binding on small-molecule microarray); experiment: Noggin binders on small-molecule microarray, primary screen, biochemical, 635/667 nm fluorescence (AID 1095); details: 635 nm fluorescence, higher = more signal;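 further: score merges 667 nm feature fluorescence with signal to noise over triplicate slides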
[19] = biological target: Neurogenic locus notch homolog protein 3 (Homo sapiens) (UniProt Q9UM47); experiment: NOTCH3 binders on small-molecule microarray, primary screen, biochemical, 635/667 nm fluorescence (AID 1096); details: NOTCH3 binding, 635 nm fluorescence, higher = more signal
[20] = small-molecule microarray binders of probe aEGFR, primary screen, biochemical, biotinylated probe, 635/667 nm fluorescence (AID 1097); details: higher = more signal;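 further: probe is a biotinylated anti-EGFR antibody binding compounds printed on slides; score combines fluorescence near 667 nm and signal to noise of each spot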

Chain of Torsin-1A-interacting protein 2 (Homo sapiens) (Q8NFQ8 whole entry, looked up): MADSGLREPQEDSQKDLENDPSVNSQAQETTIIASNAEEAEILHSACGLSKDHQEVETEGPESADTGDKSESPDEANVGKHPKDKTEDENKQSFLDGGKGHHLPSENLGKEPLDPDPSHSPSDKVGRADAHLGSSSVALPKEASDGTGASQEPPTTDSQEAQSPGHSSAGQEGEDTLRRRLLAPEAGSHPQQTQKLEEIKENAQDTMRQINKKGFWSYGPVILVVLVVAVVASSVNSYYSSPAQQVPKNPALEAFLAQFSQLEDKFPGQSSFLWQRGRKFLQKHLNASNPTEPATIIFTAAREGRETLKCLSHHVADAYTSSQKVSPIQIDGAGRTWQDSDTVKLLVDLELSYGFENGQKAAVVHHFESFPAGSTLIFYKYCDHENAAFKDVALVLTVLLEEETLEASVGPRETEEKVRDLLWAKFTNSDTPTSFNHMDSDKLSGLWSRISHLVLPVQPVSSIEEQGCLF
Chain of Pro-neuregulin-1, membrane-bound isoform (Homo sapiens) (Q02297 whole entry, looked up, the tested form may be a part, canonical isoform): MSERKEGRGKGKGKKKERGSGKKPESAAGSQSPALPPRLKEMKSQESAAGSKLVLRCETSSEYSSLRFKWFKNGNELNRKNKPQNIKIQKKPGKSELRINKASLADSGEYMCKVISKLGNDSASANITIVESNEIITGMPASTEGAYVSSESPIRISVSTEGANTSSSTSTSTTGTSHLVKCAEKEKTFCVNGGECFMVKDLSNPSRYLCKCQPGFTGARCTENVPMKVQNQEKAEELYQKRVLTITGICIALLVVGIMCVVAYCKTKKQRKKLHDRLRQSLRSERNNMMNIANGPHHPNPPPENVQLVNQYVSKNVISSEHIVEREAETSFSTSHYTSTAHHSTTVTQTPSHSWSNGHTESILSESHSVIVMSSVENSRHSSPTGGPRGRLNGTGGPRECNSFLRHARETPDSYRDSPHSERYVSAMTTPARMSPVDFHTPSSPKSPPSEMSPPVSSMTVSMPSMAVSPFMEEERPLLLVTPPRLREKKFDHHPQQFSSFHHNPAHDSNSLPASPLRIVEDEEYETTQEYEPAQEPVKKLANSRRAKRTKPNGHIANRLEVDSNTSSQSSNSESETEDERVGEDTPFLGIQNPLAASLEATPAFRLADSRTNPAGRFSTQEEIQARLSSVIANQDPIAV
Chain of Neurogenic locus notch homolog protein 2 (Homo sapiens) (Q04721 whole entry, looked up, canonical isoform): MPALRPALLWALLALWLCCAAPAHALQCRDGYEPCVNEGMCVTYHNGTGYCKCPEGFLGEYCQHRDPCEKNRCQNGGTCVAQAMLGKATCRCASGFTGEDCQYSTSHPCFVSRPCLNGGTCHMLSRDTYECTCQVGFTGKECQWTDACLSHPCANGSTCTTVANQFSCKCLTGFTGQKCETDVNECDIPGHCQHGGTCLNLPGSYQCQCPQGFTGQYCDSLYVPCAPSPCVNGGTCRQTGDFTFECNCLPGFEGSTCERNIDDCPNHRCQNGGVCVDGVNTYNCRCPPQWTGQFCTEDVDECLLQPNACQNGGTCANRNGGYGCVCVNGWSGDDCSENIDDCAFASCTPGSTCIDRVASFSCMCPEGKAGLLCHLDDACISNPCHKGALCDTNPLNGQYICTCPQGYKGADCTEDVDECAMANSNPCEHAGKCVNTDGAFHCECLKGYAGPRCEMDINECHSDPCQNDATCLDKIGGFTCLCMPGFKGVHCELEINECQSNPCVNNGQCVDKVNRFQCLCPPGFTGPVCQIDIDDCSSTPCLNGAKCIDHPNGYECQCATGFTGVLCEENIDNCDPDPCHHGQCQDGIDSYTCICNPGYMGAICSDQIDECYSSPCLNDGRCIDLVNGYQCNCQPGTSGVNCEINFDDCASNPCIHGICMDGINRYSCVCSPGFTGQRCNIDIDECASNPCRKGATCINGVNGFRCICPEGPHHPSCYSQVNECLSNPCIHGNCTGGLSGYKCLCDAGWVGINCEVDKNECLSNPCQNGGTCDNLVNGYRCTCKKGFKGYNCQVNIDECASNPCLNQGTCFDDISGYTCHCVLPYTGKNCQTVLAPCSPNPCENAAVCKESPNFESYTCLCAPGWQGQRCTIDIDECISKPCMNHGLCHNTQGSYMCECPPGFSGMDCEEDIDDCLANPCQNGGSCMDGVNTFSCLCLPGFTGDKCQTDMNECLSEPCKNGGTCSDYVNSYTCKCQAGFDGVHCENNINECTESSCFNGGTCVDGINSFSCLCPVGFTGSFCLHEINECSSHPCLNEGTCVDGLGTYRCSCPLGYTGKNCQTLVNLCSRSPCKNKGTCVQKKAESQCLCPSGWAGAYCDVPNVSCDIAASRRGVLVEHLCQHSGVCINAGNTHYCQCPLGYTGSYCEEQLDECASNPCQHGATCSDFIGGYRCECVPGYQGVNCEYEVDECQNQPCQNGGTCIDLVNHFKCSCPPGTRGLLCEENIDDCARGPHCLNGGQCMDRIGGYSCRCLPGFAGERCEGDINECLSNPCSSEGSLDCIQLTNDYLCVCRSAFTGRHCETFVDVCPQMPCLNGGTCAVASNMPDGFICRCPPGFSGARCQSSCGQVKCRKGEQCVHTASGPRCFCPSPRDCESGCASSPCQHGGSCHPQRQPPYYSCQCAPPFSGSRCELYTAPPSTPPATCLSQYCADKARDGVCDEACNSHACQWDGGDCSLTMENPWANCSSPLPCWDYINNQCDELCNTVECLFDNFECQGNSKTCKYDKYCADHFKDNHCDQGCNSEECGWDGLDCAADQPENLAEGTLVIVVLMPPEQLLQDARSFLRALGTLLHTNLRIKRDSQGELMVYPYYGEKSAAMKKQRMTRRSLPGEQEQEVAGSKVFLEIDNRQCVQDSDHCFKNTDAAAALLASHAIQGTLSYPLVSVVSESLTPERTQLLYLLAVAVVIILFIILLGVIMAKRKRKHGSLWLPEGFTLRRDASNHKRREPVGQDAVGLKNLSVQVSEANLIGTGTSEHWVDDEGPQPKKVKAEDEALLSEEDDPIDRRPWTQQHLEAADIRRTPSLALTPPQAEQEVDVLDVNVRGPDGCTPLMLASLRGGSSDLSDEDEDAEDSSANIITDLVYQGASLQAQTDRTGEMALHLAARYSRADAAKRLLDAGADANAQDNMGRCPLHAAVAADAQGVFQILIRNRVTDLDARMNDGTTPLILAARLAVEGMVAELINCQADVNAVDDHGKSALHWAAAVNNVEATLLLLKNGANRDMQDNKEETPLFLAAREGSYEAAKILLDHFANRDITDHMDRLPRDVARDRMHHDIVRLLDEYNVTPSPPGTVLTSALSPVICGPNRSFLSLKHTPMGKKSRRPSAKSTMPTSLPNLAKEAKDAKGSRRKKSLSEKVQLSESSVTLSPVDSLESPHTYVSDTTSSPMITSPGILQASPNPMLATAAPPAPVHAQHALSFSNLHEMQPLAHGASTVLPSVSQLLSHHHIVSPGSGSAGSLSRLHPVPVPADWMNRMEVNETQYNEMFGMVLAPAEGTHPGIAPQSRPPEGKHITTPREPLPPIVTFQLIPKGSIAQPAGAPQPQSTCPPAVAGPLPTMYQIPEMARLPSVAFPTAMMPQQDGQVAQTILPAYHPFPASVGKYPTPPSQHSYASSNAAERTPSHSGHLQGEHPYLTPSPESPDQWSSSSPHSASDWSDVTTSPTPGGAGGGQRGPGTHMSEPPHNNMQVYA

Row | SMILES | composite z-score [1] | composite z-score [2] | composite z-score [3] | composite z-score [4] | composite z-score [5] | composite z-score [6] | composite z-score [7] | z-score [8] | composite z-score [9] | composite z-score [10] | composite z-score [11] | z-score [12] | z-score [13] | z-score [14] | composite z-score [15] | z-score [16] | composite z-score [17] | composite z-score [18] | composite z-score [19] | composite z-score [20]
1 | CCOC(=O)[C@H](CC(C)C)NC(=O)CCC1CC(OC(=O)NCCc2ccc(F)cc2)CC2(CCCC(COC(=O)NCC(c3ccccc3)c3ccccc3)O2)O1 (stereo not given in full) | -0.65 | 0.149 | -0.136 | 0.433 | 0.787 | 0.221 | 1.12 | 2.36 (inactive) | 0.0026 | -0.236 | 1.41 | -0.297 (inactive) | 0.427 (inactive) | -1.3 (inactive) | 2.59 | -0.198 (inactive) | -0.105 | 0.569 | 0.499 | -0.127
2 | O=C1C[C@@H](O)[C@@H](O)[C@@H]2[C@@H]3C(=O)N(Cc4ccccc4)C(=O)[C@@H]3CC[C@@H]12 | -0.281 | 0.311 | -0.0573 | 0.286 | 0.474 | 0.205 | 0.771 | 0.554 (inactive) | -0.0427 | -0.204 | 0.187 | -0.365 (inactive) | -0.136 (inactive) | -0.115 (inactive) | 0.824 | -0.174 (inactive) | -0.14 | 0.45 | 0.618 | -0.0432
3 | C[C@H]1COC(=O)[C@@H]2CCCN2C(=O)[C@@H](C)COC(=O)[C@H](Cc2ccccc2)NC1=O | -0.596 | 0.142 | -0.183 | 0.525 | 0.731 | -0.147 | 0.184 | -0.0297 (inactive) | 0.761 | -0.0645 | 0.907 | -0.801 (inactive) | 0.103 (inactive) | -1.2 (inactive) | 1.24 | 0.0412 (inactive) | -0.141 | 0.396 | 0.889 | 0.081
4 | CC(C)CON=C1C[C@@H](O)[C@@H](O)[C@@H]2[C@@H]3C(=O)N(C(C)(C)C)C(=O)[C@@H]3CC[C@H]12 | 1.33 | 0.275 | -0.133 | -0.136 | -0.681 | 0.414 | -0.099 | -0.392 (inactive) | -0.142 | -0.21 | 0.829 | -0.318 (inactive) | 0.674 (inactive) | 0.0851 (inactive) | 1.96 | 0.573 (inactive) | 0.0577 | -0.316 | -0.562 | -0.0966
5 | COC(=O)CC=C[C@@H](C)[C@@H](C=NOC[C@@H](O)[C@H]1O[C@@H]2OC(C)(C)O[C@@H]2[C@H]1O)NS(=O)(=O)c1ccc(C)cc1 | -0.383 | 0.746 | -0.171 | 0.347 | 0.463 | -0.0399 | -0.124 | 0.703 (inactive) | 0.155 | -0.641 | 0.601 | -0.684 (inactive) | -0.137 (inactive) | -0.408 (inactive) | 0.308 | 0.445 (inactive) | 0.0528 | 0.974 | 0.638 | -0.0553
